Bioassay records as filed in PubChem BioAssay.
PI5P4K alpha inh: inhibitors of human PI5P4K alpha | P48426 | PI5P4Kalpha enzyme, ADP-Glo luminescence, 60 min; stronger effect = lower value | max response, % | actives 1.2% (n = 330,000); active = max response of -50% or lower; inconclusive = between -30% and -50%; inactive = -30% or higher; note: value at the top dose of about 77 µM
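Controls without substrate or without enzyme flank wells where PI5P4Kalpha converts substrate using 5 microM ATP (final). Incubation lasts 60 minutes at room temperature; ADP formed is read by ADP-Glo luminescence.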
G9a block: G9a (human) methyltransferase inhibition; Q96KQ7; G9a H3K9 monomethylation, AlphaScreen, 2 h; actives 8.8% (n = 350,000); Potency, µM (doses to about 102 µM), actives largely listed as inhibitors; note: nearly all actives have a fitted effect of over 75% in size
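Enzyme 20 nM + cpd, 15 min RT; add b-H3K9 pep 500 nM / SAM 20 uM; 2 h RT; anti-H3K9me1 Ab 0.5 ug/mL + SA donor / anti-rabbit acceptor beads 20 ug/mL each, 10 min; AlphaScreen read.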
JMJD2A Tudor: inhibitors of human JMJD2A Tudor domain; Potency, µM (highest dose often 114 µM), hits mostly inhibitors; AlphaScreen JMJD2A-Tudor / H3K4me3 peptide binding; O75164; actives 4.4% (n = 390,000); note: nearly all actives have a fitted effect of over 50% in size
BAZ2B block: BAZ2B (human) inhibition; AlphaScreen BAZ2B-H3K14Ac peptide displacement; Potency, µM (highest dose often 114 µM), actives largely listed as inhibitors; actives 4.4% (n = 360,000); AID 504333; note: nearly all actives have a fitted effect of over 60% in size
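BAZ2B (50 nM) with biotin-H3(5-23)K14Ac peptide (50 nM) in PBS pH 7.4, 0.01% Tween-20, preformed 30 min, then compound 30 min at room temperature; top concentration 110uM. AlphaScreen streptavidin donor/nickel chelate acceptor beads (10 ug/mL final), 20 min dark, signal read.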
L3MBTL1 inh: inhibitors of human L3MBTL1 | Q9Y468 | AID 485360 | AlphaScreen L3MBTL1–H3K9me1 peptide binding | actives 0.66% (n = 230,000) | Potency, µM (highest dose often 57.1 µM), most hits filed as inhibitors; note: nearly all actives have a fitted effect of over 60% in size
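AlphaScreen assay: L3MBTL1 (50 nM final) was preincubated 30 min at room temperature with biotinylated H3(1-15)K9me1 peptide (75 nM final), then 30 min with library compounds; streptavidin donor and nickel chelate acceptor beads (10 ug/mL final) added, 30 min dark.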
HP1b binding inh: HP1-beta chromodomain-methylated histone interaction inhibition; P83916; AlphaScreen HP1-beta / biotin-H3K9me3 peptide binding; Potency, µM (series often up to 114 µM), usual class: inhibitors; actives 0.56% (n = 390,000); note: nearly all actives have a fitted effect of over 70% in size
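Compound inhibition of the preformed complex between 50 nM HP1-beta and 50 nM biotinylated H3K9me3 peptide was read by AlphaScreen. Buffer was PBS pH 7.4 with 0.01% Tween-20. Incubations ran 30 min at room temperature, with 10 ug/mL donor/acceptor beads.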
Numbers stand for hits; – = inactive; ? = inconclusive; · = no result shown; [ ] = dose if it differs, or a comment. In the library only some 11% were active in any assay of this set; here they are far more common. Unless noted, calls come from the whole dose curve; as a rule, active = well fitted inhibition curve with a large enough effect; inconclusive = small, poorly fitted or top-dose-only effect; inactive = no such curve, though single readings can be large or run the other way.

SMILES	PI5P4K alpha inh	G9a block	JMJD2A Tudor	BAZ2B block	L3MBTL1 inh	HP1b binding inh
Cc1cc(Cl)ccc1NC(=O)CN1C(=O)COc2ccc(S(=O)(=O)N3CCC(C)CC3)cc21	·	–	–	–	·	–
CN(C)S(=O)(=O)c1cc(NC(=O)CSc2cccc[n+]2[O-])ccc1Cl	–	–[2.33 µM]	–	–	–	–
COc1c(C=O)c(O)cc2c1C(=O)c1ccccc1C2=O	·	5µM	·	·	·	·
O=C(CSc1n[nH]c(=O)n1Cc1ccccc1)Nc1ccc(N2CCOCC2)cc1	–	56.2µM	–	–	–	–
CCCc1nnc2n1N=C(c1ccc(C)cc1)CS2	–	79.4µM	–	–	·	–
O=C(Nc1ccccc1F)c1nc(SCc2ccccc2F)ncc1Cl	·	–	–	–	·	–
CCCC(=O)Nc1ccccc1-c1nnn(CC(=O)Nc2ccc(OC)cc2)n1	–	–	–	–	–	–
CCOc1cccc(C2C(C(=O)c3ccco3)=C(O)C(=O)N2c2nnc(C)s2)c1 (centres undefined)	–	?	?	?	–	–
COc1ccc(NS(=O)(=O)c2cc(NC(=O)C3CCCO3)ccc2N2CCCCC2)cc1 (centres undefined)	–	39.8µM	–[11.4 µM]	–	·	–
Cc1cc(=O)n(CC(=O)NCCC(C)C)c2c1c(C)nn2C	·	–	–	–	·	–
COc1ccc(C2C3=C(CC(C)(C)CC3=O)Oc3ncn(Cc4ccco4)c(=N)c32)cc1 (centres undefined)	·	?	?	50.1µM	–	–
O=C(O)c1ccc2c(c1)C(=O)N([C@]1(C(=O)O)C[C@H]1c1ccccc1)C2=O	·	–[12.7 µM]	–	–	–	·
Cc1ccc(NC(=O)CC2SC3=NCCN3C2=O)cc1 (centres undefined)	–	7.1µM	–	–	–	–
Cc1cccc(N2C(=O)CC(Sc3ncn[nH]3)C2=O)c1 (centres undefined)	–	7.1µM	?	–	·	?
COc1ccc(/C=N/N=C2/NC(=O)C(CC(=O)NC(C)C)S2)cc1 (centres undefined)	–	–	–	–	–	–
Cc1ccc(CCNC(=O)C(CC(C)C)NS(=O)(=O)c2ccc3c(c2)oc(=O)n3C)cc1 (centres undefined)	·	–	–	–	·	–
CN(Cc1ccc(OCC(O)CN2CCCCC2)cc1)Cc1ccnc2ccccc12 (centres undefined)	–	50µM	–	–	–	–
Cc1cccc(-c2nc(S(=O)(=O)c3ccccc3)c(N3CCOCC3)o2)c1	–	?	–	–	·	–
Cc1[nH]nc2c1C1(C(=O)N(Cc3ccc(Cl)cc3)c3ccccc31)C(C#N)=C(N)O2 (centres undefined)	·	50.1µM	?	–	–	–
Cc1ccc(Cl)cc1-n1c(CCC(=O)O)ccc1-c1cccs1	·	11.2µM	?	?	·	–
COc1ccc(-c2n[nH]c(=S)n2-c2ccccc2C)cc1	–	4.5µM	?	–	–	–
C/C=C/c1ccc(OCCCCNCc2ccco2)c(OC)c1	–	11µM	22µM	40µM	–	?
COc1ccc(Cc2n[nH]c(=S)n2NC(=O)Nc2ccc(Cl)c(Cl)c2)cc1	–	?	–	–	·	–
N#CC1=C(N)N(c2ccccc2)C(c2cccc([N+](=O)[O-])c2)C1(C#N)C#N (centres undefined)	–	45µM	?	?	–	–
CC1CN(C(=O)CCC(=O)NCc2ccccc2)c2ccccc2S1 (centres undefined)	–	·	–	–	–	–
SMILES	PI5P4K alpha inh	G9a block	JMJD2A Tudor	BAZ2B block	L3MBTL1 inh	HP1b binding inh
COc1ccc(N2CCN(c3cc(C)nc4ccc(OC)cc34)CC2)cc1	–	50.1µM	44.7µM	31.6µM	·	?
COc1ccc(Cl)cc1NC(=S)NCCc1ccc(S(N)(=O)=O)cc1	–	?	–	–	–	–
CCOc1ccc(-n2c(=O)c3c(C)c(C)sc3n(CC(=O)N3CCC(C)CC3)c2=O)cc1	·	–	–	–	·	–
Cc1ccc(C(=O)N(C)c2nnc(-c3ccncc3)s2)cc1	–	·	79.4µM	–	–	–
COc1cccc(NC2=NCC(=O)N2Cc2cccs2)c1	–	50µM	–	–	–	–
Clc1ccc(OCCCN2CCc3ccccc3C2)c(Br)c1	–	–	–	–	–	–
CC1CCN(CCCn2c(=S)[nH]c3c(sc4ccccc43)c2=O)CC1	–	8.9µM	?	–	–	–
Cc1sc(NC(=S)NC(=O)c2ccco2)c(C#N)c1C	–	35.5µM	–	–	–	–
COc1cccc(NC(=O)c2cnc(SCC(=O)N3CCOCC3)n(C)c2=O)c1	·	–	–	–	·	–
CCc1ccc(N2C(=O)CC(NNc3nc4ccccc4s3)C2=O)cc1 (centres undefined)	–	14µM	–	–	–	–
Cc1cc(Cl)ccc1NS(=O)(=O)c1c(C(=O)N2CCCCCC2)c(C)n(C)c1C	·	–	–	?	·	–
O=C(O)CCN1C(=O)/C(=C\c2ccc(-c3nc4ccccc4s3)o2)SC1=S	–	?	4µM	?	·	18µM
O=C(O)c1ccc(N/N=C/c2cc3cc4c(cc3nc2Cl)OCCO4)cc1	–	?	–	79.4µM	·	–
